Among the data in PubChem BioAssay AID434927 (Sanford-Burnham Center for Chemical Genomics, 2010) are inhibition values, retold here.

Values without a mark were called inactive. The source made the active and inactive calls.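 The calls were made as follows: active = inhibition above about 23% in any of six single-dose repeats (limit read from the data); inactive = the rest.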

The inhibition is the relative decrease from the control value, in per cent.

The assay deals with Intestinal-type alkaline phosphatase (Homo sapiens) (UniProt P09923). In words: suppression of intestinal alkaline phosphatase activity – biochemical, luminescence, single concentration, uHTS hits, confirmation (AID 434927).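 Also: plate controls were DMSO wells with enzyme for no effect and wells lacking enzyme for full effect.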 Conditions: purified human IAP, CDP-Star luminescence, 30 min; at 8.3 µM; active compounds read high.
Chain of Intestinal-type alkaline phosphatase (Homo sapiens) (P09923 whole entry, looked up): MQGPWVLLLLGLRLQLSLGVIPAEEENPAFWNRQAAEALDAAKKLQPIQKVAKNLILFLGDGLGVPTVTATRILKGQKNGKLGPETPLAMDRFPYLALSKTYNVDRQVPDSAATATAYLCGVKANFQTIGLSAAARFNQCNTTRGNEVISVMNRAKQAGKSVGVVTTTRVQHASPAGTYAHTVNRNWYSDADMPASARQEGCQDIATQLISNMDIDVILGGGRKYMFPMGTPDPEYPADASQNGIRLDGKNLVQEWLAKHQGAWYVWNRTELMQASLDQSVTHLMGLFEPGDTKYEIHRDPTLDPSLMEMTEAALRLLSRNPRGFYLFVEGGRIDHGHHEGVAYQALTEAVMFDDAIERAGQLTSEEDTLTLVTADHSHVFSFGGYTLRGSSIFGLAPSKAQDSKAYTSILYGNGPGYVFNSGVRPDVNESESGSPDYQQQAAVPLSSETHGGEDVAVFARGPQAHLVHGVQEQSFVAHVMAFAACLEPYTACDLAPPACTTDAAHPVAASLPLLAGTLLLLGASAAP
Turning to `Cc1cc(OCC(=O)Nc2ncn[nH]2)ccc1Cl`, the inhibition is -87%.
The figure for `CC(C)CC(=O)NC(=S)NNC(=O)c1ccc(NC(=O)C2CCCCC2)cc1` is 62.1% (active); for `Cc1nc2c3ccccc3nc(NNC(=O)CCC(=O)NCCC(C)C)n2n1` it is -64.4%.
To `Cc1cccc(OCC(=O)NNC(=O)c2ccc3nc[nH]c3c2)c1` belongs -117%; to `Cc1ccc(-c2cc(C(=O)N/N=C/c3ccccc3O)n[nH]2)o1`, 39.3% (active).
As for `O=C(CCCCC(=O)NNC(=O)COc1ccccc1)NNC(=O)COc1ccccc1`, the inhibition was -88.4%.
As for `COc1ccc(NC(=S)NNC(=O)c2nnn(-c3ccccc3)c2C)cc1`, the inhibition was 24% (active).
For the molecule `CCN(CC)c1ccc(N=Nc2nn(C)c(C)c2[N+](=O)[O-])cc1`, the inhibition is 34.7% (active).
To `CN(C)S(=O)(=O)c1cccc(NC(=S)NNC(=O)c2cc3ccccc3cc2O)c1` belongs 72.3% (active); to `CC(=O)c1ccc(NC(=O)C2CCCN2S(=O)(=O)c2cccs2)cc1` (stereo unspecified), -85.1%; to `Cc1cc(C)n(C(=O)C23CC4CC(CC(C4)C2)C3)n1`, -126%.
Regarding `O=C(NN1C(=O)/C(=C/c2ccc(O)c([N+](=O)[O-])c2)SC1=S)c1ccccc1Cl`, the inhibition is 38.9% (active).
For the molecule `CCCCCCCn1c(=N)n(CC(=O)c2ccco2)c2ccccc21`, the inhibition was -49.6%.
The figure for `CC(C)CCNc1ncnc2c1nnn2Cc1ccccc1Cl` is 40.2% (active).
For `O=C(Nc1cccc(-c2cccc(F)c2)c1)C1CCN(C2CCC2)CC1`, the inhibition is 67.6% (active).
The figure for `COc1ccc(O)c(/C=N/NC(=S)NCCc2ccccc2)c1` is -91.2%.
